The list is not random: actives were taken first. Their share in the collection is about 3.5%.
GPR151 ag: activators of human GPR151, primary screen, cell-based, PathHunter beta-arrestin, luminescence. activation, % at 11.2 µM. G-protein coupled receptor 151 (Homo sapiens), Q8TDV0. AID 1508602, 2020. PathHunter beta-arrestin GPR151 cells. hit rate 1% among 650,000; in the data active = activation above about 4.9%
MITF primary: MITF inhibitors, primary screen, biochemical, AlphaScreen, human | AlphaScreen MITF homodimerization, bead proximity signal | inhibition, % at 2.6 µM | hit rate 0.91% among 650,000; in the data active = inhibition above about 50%
TEAD-YAP block: TEAD-YAP interaction inhibition, primary screen, TEAD-YAP interaction inhibitor project, luminescence, HEK-TIYL cells | TEAD-Gal4/YAP UAS-luciferase luminescence | inhibition, % at 9.12 µM | hit rate 1.4% among 640,000 | AID 1259422, 2018; in the data active = inhibition above about 32%
FBW7 activator: FBW7 E3 ligase activators, primary screen, biochemical, AlphaScreen, human. hit rate 0.13% among 650,000. F-box/WD repeat-containing protein 7 (Homo sapiens), Q969H0. normalized activity (activation), % at 26.1 µM. AlphaScreen FBW7–phospho-cyclin E peptide binding, activator screen. AID 1259310, 2017; in the data active = normalized activity above about 1.9%;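 note: purified mutant Fbw7 with reduced substrate affinity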
Target sequence (Q969H0 whole entry, looked up): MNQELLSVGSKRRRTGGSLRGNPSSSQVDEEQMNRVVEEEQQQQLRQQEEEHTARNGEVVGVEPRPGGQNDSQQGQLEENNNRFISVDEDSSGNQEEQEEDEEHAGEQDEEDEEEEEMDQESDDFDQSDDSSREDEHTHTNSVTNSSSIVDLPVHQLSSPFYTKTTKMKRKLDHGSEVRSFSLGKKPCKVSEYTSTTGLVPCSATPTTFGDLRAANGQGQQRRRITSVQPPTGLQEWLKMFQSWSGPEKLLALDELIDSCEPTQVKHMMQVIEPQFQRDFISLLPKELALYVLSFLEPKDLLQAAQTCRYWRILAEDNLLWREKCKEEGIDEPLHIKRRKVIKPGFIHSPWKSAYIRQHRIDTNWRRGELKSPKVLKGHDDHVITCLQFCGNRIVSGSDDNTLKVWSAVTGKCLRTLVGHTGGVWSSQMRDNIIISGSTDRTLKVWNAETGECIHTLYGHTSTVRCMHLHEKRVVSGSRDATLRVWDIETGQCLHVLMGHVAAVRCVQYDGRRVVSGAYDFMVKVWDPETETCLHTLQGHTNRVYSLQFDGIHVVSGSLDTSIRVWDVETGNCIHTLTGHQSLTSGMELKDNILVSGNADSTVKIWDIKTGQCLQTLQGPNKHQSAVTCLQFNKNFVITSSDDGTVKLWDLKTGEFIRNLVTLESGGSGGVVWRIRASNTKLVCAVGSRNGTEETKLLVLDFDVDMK
Of the large screens only hits and unclear results are named; the others gave an inactive call.

NC(=O)c1ccc(-c2nc(NC3CC3)c3ncn(-c4ccccc4)c3n2)cc1	TEAD-YAP block 36
CCc1nnc(SCC(=O)Nc2cc(OC)cc(OC)c2)c2cc3oc(C)cc3n12	none
O=C(Nc1ccnn1C1CCN(Cc2ccc(C3CCCCO3)s2)CC1)C1CCCC1 (stereo not given)	none
N#Cc1ccc(NC(=O)COc2ncnc3c(Cl)cc(Cl)cc23)cc1	none
CCN1CCN(c2c(Cl)cccc2NC(=O)c2cc(Br)c(Br)o2)CC1	none
CC(Sc1nnc(-c2ccncc2)o1)C(N)=O (stereo not given)	none
O=C(NC1CCCCCC1)c1ccc2c(c1)OCO2	TEAD-YAP block 44
CC(C)CC(C(=O)Nc1ccccc1F)N1C(=O)c2ccccc2C1=O (stereo not given)	none
O=C(O)c1cc(-[n+]2nc3nonc3[nH]2)ccc1[O-]	none
Cc1c(C(=O)OCC(C)C)[nH]c2c1C(=O)CC(c1ccco1)C2 (stereo not given)	TEAD-YAP block 49
COC(=O)c1ccc(NC(=O)c2cc(OC)c(OC)c(OC)c2)cc1	TEAD-YAP block 59.4
COc1cccc(Cn2c(NCc3ccco3)nc3c2c(=O)n(C)c(=O)n3C)c1	TEAD-YAP block 39.6
Oc1ccc(/C=N/Nc2nn[nH]n2)c(O)c1O	MITF primary 95
FC(F)(F)c1ccc(Cn2cnc3c(NCc4nc5ccccc5[nH]4)nc(N4CCN(Cc5ccc6c(c5)OCO6)CC4)nc32)cc1	none
Cc1nn(C)c(C)c1-c1nc(NC2CC2)c2ncn(C(C)C)c2n1	none
CCCCNP1(=O)C=C(c2ccccc2)OC(c2ccccc2)=C1	none
Cc1ccc(C)c(-n2nnnc2SCC(=O)NC(=O)NC23CC4CC(CC(C4)C2)C3)c1	none
CC(=O)ON1C(=O)C(=O)c2ccccc2C1=O	none
NC(=O)c1ccc(-c2nc(NCCN3CCOCC3)c3ncn(-c4ccccc4)c3n2)cc1	TEAD-YAP block 61
CN1CCCC(Oc2ccnc(C(=O)Nc3ccc4[nH]ncc4c3)c2)C1 (stereo not given)	TEAD-YAP block 45
O=C(CSc1ccc(-c2ccccn2)nn1)Nc1ccc(Br)cc1	none
COc1cccc(S(=O)(=O)N2CCC(c3nc(-c4ccccc4)no3)CC2)c1	none
CCc1cc(-c2[nH]ncc2-c2ccc3c(c2)OCCO3)c(O)cc1OC	TEAD-YAP block 63
Cc1ccc(Cc2c(C)nc3c(C(=O)NCCCN4CCOCC4)cnn3c2C)cc1	none
Cc1c(C(=O)OCC2CCCO2)[nH]c2c1C(=O)CC(c1ccc(F)cc1)C2 (stereo not given)	none
CCOc1ccc(/C=C2\SC(=S)N(CCCC(=O)O)C2=O)cc1	TEAD-YAP block 79
CC(C)n1cnc2c(NCc3nc4ccccc4[nH]3)nc(N3CCC(N4CCOCC4)CC3)nc21	TEAD-YAP block 63
O=C(Nc1ccc2c(c1)OCO2)N1CCC(c2nnc(C3CC3)s2)CC1	FBW7 activator 2.6
Cc1ccc(C(=O)/C=C/Nc2ccc(F)cc2F)o1	TEAD-YAP block 61
CCC(=N)c1ccc(OC)c2cccc(NC)c12	none
CCOC(=O)c1c(C2COc3ccccc3O2)csc1NC(=O)c1ccc(OC)c(OC)c1 (stereo not given)	none
O=[N+]([O-])c1ccc(N=C(NN2CCOCC2)C(Cl)=C(Cl)Cl)cc1	none
COC(=O)c1cc(OC)c(OC)cc1NC(=O)c1ccc(Br)cc1	none
O=C(CSc1nnc(NC(=O)C2CCCCC2)s1)NCC1CCCO1 (stereo not given)	none
Cc1ccccc1OCCCn1cc(C=C2C(=O)N(C)C(=O)N(C)C2=O)c2ccccc21	TEAD-YAP block 34.4
Cc1ccc(-c2noc(CN(C(=O)Cc3ccccc3[N+](=O)[O-])C(C)C)n2)cc1	none
CC(C)C[C@@H]1NC(=O)[C@@H]2C[C@H](NCc3ccc(C(C)C)cc3)CN2C1=O	none
COc1ccc(-c2cc(-c3cccs3)c(C#N)c(SCC(N)=O)n2)cc1	none
Cc1ccc2c(c1)sc1nc(-c3cc4ccccc4oc3=O)cn12	TEAD-YAP block 66
CCOC(=O)c1cnn(-c2nc3ccccc3s2)c1N	none
O=C(COc1ccccc1)Nc1nccs1	none
COc1cccc(/C=N/NC(=O)CSc2cc(C)nc3ccc(C)cc23)c1O	TEAD-YAP block 44
Cc1ccccc1/C=N/NC(=O)c1ccccc1C	none
COc1ccc(-c2nc(-c3ccncc3)no2)cc1	none
COc1ccc(C2C(C(=O)N3CCN(c4ccccn4)CC3)c3ccccc3C(=O)N2C)cc1OC (stereo not given)	none
CCC(C)NC(=O)c1ccc2c(c1)ncn2-c1cc(C)cc(C)c1 (stereo not given)	none
CC1=CC2=NC(=O)/C(=C\c3ccc(OCCOc4cccc(C)c4)cc3)C(=N)N2O1	FBW7 activator 2.2
CCCc1oc2ccc(NS(=O)(=O)c3ccc(C)cc3)cc2c1C(=O)OCC	TEAD-YAP block 57.1
O=C(O)/C=C/C(=O)Nc1ccc(Sc2ccc([N+](=O)[O-])cc2)cc1	none
CCOC(=O)c1[nH]c(C)c(CN(C(C)=O)c2ccc(OCC)cc2)c1C	TEAD-YAP block 52
CCN(CC)c1nc(Nc2ccc(N3CCOCC3)cc2)nc(Nc2ccc(-n3ccnc3)cc2)n1	TEAD-YAP block 65
Cc1ccccc1OCc1ccc(-c2nc(C#N)c(N3CCCC3)o2)o1	none
CCOC(=O)c1c(NC(=O)c2ccc(Oc3ccccc3)cc2)sc2c1CCCC2	none
c1ccc(-c2csc3ncnc(NCc4ccccn4)c23)cc1	none
O=C(NC1CCC(O)CC1)c1cccc(OC2CCN(Cc3ccncc3)CC2)c1 (stereo not given)	none
CCCn1nnnc1SCC(=O)Nc1ccc(OC)cc1	none
Cc1cc(C(F)(F)F)c(N)c(SCC(=O)Nc2nc3ccccc3s2)n1	TEAD-YAP block 65
COc1cc(Nc2nc(NCCc3ccc(O)cc3)c3[nH]cnc3n2)cc(OC)c1OC	TEAD-YAP block 46.0
O=C(O)c1cccc(COc2ccc3ccccc3c2)c1	TEAD-YAP block 86
Cc1ccc2nc(/C(C#N)=C/c3ccccc3O)[nH]c2c1	TEAD-YAP block 97
Fc1ccccc1-c1cnn2c(NCCc3cccnc3)ccnc12	TEAD-YAP block 91.0
Cc1ccc(C)c(S(=O)(=O)Nc2ccc(I)cc2)c1	TEAD-YAP block 47
CN1CCN(c2ccc(-c3ccc(C=O)cc3)cn2)CC1	none
Cc1ccc(NC(=O)Cn2c(C)cc(=O)c3ccccc32)cc1C	TEAD-YAP block 45
CC(C)CN(C(=O)CCl)C1CCS(=O)(=O)C1 (stereo not given)	TEAD-YAP block 66
COc1cccc2c(SCC(=O)Nc3ccc4c(c3)OCO4)nccc12	TEAD-YAP block 48.3
Cc1ccc(-c2ncn(-c3ccc(Nc4cc(Nc5ccccc5C(N)=O)c(C5CC5)cn4)cc3)n2)cn1	none
Cc1nc(C#N)c(N/N=C/C=C/c2ccccc2)o1	none
COc1ccccc1/C=N/Nc1nc(-c2ccccc2)cc(=O)[nH]1	TEAD-YAP block 50
CC(C)n1cnc2c(Nc3ccc(N4CCOCC4)cc3)nc(-c3ccc(C(N)=O)cc3)nc21	TEAD-YAP block 32.3

Screening results deposited in PubChem BioAssay by The Scripps Research Institute Molecular Screening Center.
